# This is a sample that favours compounds with a hit; in the whole collection about 2.4% have one here.
# WRN helicase inh: WRN helicase (human) inhibition | Q14191 | WRN helicase unwinding, fluorescent forked duplex, kinetic | Potency, µM (series often up to 114 µM), without a hit: at the highest dose activity change, negative = inhibition, hits mostly inhibitors | 0.46% of 360,000 active | AID 651768; further: potency means the concentration at half of the fitted maximal effect; on the % scale 0 is the no-effect control and ±100 the full control effect; nearly all actives have a fitted effect of over 55% in size
#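 Enzyme (20 nM final) and test compound sit together 15 min at room temperature before substrate addition. Substrate is a single-forked duplex oligonucleotide (100 nM) labelled with fluorophore and quencher, with 2 mM ATP; helicase unwinding raises red fluorescence, read kinetically.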
# FEN1 inh: human FEN1 inhibition; P39748; Recombinant FEN1 flap cleavage, fluorescence, 15 min; Potency, µM (doses to about 114 µM), without a hit: top-dose activity change, negative = inhibition, hits mostly inhibitors; 0.35% of 390,000 active; AID 588795; further: potency means the concentration at half of the fitted maximal effect; on the % scale 0 is the no-effect control and ±100 the full control effect; nearly all actives have a fitted effect of over 65% in size
#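 In this screen, 50 nM flap DNA substrate was added to 10 nM FEN1 pretreated with compound for 15 min at room temperature; cleavage was followed with reads at 0 and 15 min, and Hill fitting gave concentration–response parameters.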
# Pol iota inh: DNA polymerase iota (human) inhibition; Q9UNA4; Pol iota fluorescent replication assay, 10 min; Potency, µM (top dose mostly 115 µM), for inactives: at the top dose activity, negative = inhibition, usual class: inhibitors; 1% of 390,000 active; AID 588590; further: potency means the concentration at half of the fitted maximal effect
# Target sequence (Q9UNA4 whole entry, looked up): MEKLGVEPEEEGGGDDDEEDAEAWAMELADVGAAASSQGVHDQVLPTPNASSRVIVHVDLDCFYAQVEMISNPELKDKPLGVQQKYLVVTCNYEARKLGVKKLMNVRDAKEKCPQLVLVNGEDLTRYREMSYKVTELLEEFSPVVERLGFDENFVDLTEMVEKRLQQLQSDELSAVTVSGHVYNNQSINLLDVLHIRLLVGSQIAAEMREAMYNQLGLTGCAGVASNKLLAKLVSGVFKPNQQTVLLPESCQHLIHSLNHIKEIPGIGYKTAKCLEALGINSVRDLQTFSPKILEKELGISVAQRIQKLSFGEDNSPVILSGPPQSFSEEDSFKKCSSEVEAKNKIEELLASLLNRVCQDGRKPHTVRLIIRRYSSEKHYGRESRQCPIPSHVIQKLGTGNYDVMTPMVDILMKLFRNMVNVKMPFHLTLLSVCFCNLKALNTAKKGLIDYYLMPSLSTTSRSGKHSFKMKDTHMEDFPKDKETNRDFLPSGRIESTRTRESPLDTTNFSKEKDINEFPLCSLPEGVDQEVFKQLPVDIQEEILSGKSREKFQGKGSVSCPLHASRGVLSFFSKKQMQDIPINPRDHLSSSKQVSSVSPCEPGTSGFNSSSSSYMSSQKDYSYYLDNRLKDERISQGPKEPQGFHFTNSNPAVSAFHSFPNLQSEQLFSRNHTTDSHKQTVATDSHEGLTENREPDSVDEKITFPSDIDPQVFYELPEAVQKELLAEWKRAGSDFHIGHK
#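 Fluorescent replication assay read twice, at 0 min and 10 min after adding 50 nM (final) substrate. Enzyme (10 nM) and compounds were first incubated 15 min at room temperature; enzyme-free buffer wells were negative controls.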
# Pol kappa inh-1: blocks human DNA polymerase kappa activity | 0.53% of 400,000 active | AID 588579 | purified Pol kappa, fluorescent DNA synthesis assay, 10 min | Potency, µM (series often up to 107 µM), for the others: at the top dose activity, negative = inhibition, most hits filed as inhibitors; further: potency means the concentration at half of the fitted maximal effect; on the % scale 0 is the no-effect control and ±100 the full control effect
#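 Inhibition of 10 nM Pol kappa is measured by a fluorescent read-out at 0 and 10 min following addition of 50 nM substrate (final), with a 15-min room-temperature compound preincubation.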
# POLB inh: inhibitors of human DNA polymerase beta; P06746; Pol beta primer extension/strand displacement, fluorescence kinetic; Potency, µM (highest dose often 114 µM), inactives show top-dose activity change, negative = inhibition, actives largely listed as inhibitors; 1.3% of 340,000 active; further: potency means the concentration at half of the fitted maximal effect; on the % scale 0 is the no-effect control and ±100 the full control effect
#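 Reaction started by 50 nM substrate onto compound-treated Pol beta (10 nM, 15 min preincubation, room temperature); plates read at 0 min and 10 min. Normalized concentration-effect data fitted by four-parameter Hill equation.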
# Pol eta inh-1: DNA polymerase eta (human) inhibition | Potency, µM (top dose mostly 114 µM), inactives show at the highest dose activity change, negative = inhibition, actives largely listed as inhibitors | recombinant Pol eta, fluorescent DNA replication assay | 1.2% of 390,000 active | Q9Y253; further: potency means the concentration at half of the fitted maximal effect; on the % scale 0 is the no-effect control and ±100 the full control effect
#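 Pol eta at 10 nM preincubated with compounds 15 min at room temperature; reaction started with fluorescent substrate (50 nM final) and read kinetically at 0 and 10 min.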
# BAZ2B inh: confirmation of human BAZ2B bromodomain inhibitors; shares compounds with Pol kappa inh-1; AlphaScreen BAZ2B / biotin-H3K14Ac peptide displacement; Potency, µM, most hits filed as inhibitors; 100% of 25 active; AID 588809; calls by dose curve
# BAZ2B bead ctr: interferes with AlphaScreen signal in BAZ2B counterscreen; shares compounds with Pol kappa inh-1; AlphaScreen biotin-His6 peptide bead counterscreen, signal decrease; Potency, µM (doses to about 57.1 µM), without a hit: top-dose activity change, negative = inhibition, hits mostly inhibitors; 25 tested, under 10 active;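 active means clear concentration-dependent signal drop in the bead assay lacking the target, so a primary-screen artifact; inconclusive means weak, partial or single-dose response; inactive means no response, so a real primary hit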
# PGK validate: validation of Trypanosoma brucei phosphoglycerate kinase inhibitors; shares compounds with Pol kappa inh-1; TbPGK coupled GAPDH assay, Kinase-Glo luminescence; Potency, µM (series often up to 57.5 µM), inactives show at the highest dose activity change, negative = inhibition, most hits filed as inhibitors; 79% of 500 active; further: potency means the concentration at half of the fitted maximal effect; on the % scale 0 is the no-effect control and ±100 the full control effect; nearly all actives have a fitted effect of over 65% in size
# Pol iota confirm: Inhibitors of human DNA polymerase iota, confirmation. shares compounds with Pol kappa inh-1. Pol iota primer extension, TAMRA/BHQ fluorescence. Potency, µM, hits mostly inhibitors. 77% of 1,500 active. AID 720496; further: potency means the concentration at half of the fitted maximal effect
# GALK inh confirm: galactokinase (human) inhibition, confirmation; shares compounds with Pol eta inh-1; Potency, µM (titrated, usually from 115 µM), for the others: at the highest dose activity, negative = inhibition, actives largely listed as inhibitors; AID 2015; 70% of 150 active; purified GALK, Kinase-Glo ATP depletion luminescence
# GALK redox cs: counter-screen for GALK inhibitors: redox cycling H2O2 generation | shares compounds with Pol eta inh-1 | 40% of 150 active | Phenol red-HRP H2O2 redox cycling, absorbance 600 nm | Potency, µM (series often up to 115 µM), for the others: at the top dose activity change, negative = H2O2 signal, actives largely listed as inhibitors
# HEK293 viability: counter-screen for GALK inhibitors: HEK293 cell cytotoxicity; Potency, µM (top dose mostly 46.1 µM), for the others: top-dose activity change, negative = cytotoxicity, most hits filed as inhibitors; HEK-293 viability, ATP luminescence (CellTiter-Glo), 24/48 h; shares compounds with Pol eta inh-1; 10% of 170 active; AID 2547; further: potency means the concentration at half of the fitted maximal effect; on the % scale 0 is the no-effect control and ±100 the full control effect
# Pol kappa inh-2: confirmation of human DNA polymerase kappa inhibitors; shares compounds with Pol eta inh-1; purified Pol-kappa, fluorescent strand-displacement substrate; Potency, µM, usual class: inhibitors; 76% of 920 active; further: potency means the concentration at half of the fitted maximal effect
# Pol eta inh-2: Pol eta (human) inhibition, cherry-pick confirmation. shares compounds with Pol eta inh-1. Pol eta primer extension, TAMRA/BHQ fluorescence, 10 min. Potency, µM, most hits filed as inhibitors. 64% of 2,600 active. AID 720502; further: potency means the concentration at half of the fitted maximal effect
# The depositor's hits bear a star; u = inconclusive; x = not tested or not shown; [ ] = dose if it differs, or a comment. Unless noted, the call rests on the fitted dose curve; in most records, active means well fitted curve in the direction sought with a large enough effect; inconclusive means small, poorly fitted or top-dose-only effect, or another doubt; inactive means no such curve, though single readings can be large; an effect the other way counts as inactive or inconclusive.
SMILES,WRN helicase inh,FEN1 inh,Pol iota inh,Pol kappa inh-1,POLB inh,Pol eta inh-1,others
Cc1ccc(Cn2cccc(C(=O)Nc3nnc(C)s3)c2=O)cc1,x,1%,3%,-8%[60.1 µM],u,2%,
CCOC(=O)N(C)C(=O)CSP(=S)(OCC)OCC,x,x,x,16%[60.1 µM],x,x,
CC1=Nc2ccccc2/C1=C/c1c(O)[nH]c(=O)[nH]c1=O,-1%,6%,u,-2%,1%,-1%,
CCn1nc(/C=C/c2ccccc2)nc2c(=O)n(C)c(=O)nc1-2,-1%[11.6 µM],-14%,-92%,1%,-11%,0.79µM*,PGK validate=0.52µM*;Pol iota confirm=0.75*;Pol eta inh-2=0.76*
O=C(N/N=C\c1ccc(COc2ccc([N+](=O)[O-])cc2)o1)c1cccc(Cl)c1,-6%[57.1 µM],-8%,20%,-16%,u,-4%,
c1ccc(N2CC[C@@]3(CCCNC3)C2)cc1,x,x,x,-4%[60.1 µM],x,x,
N#CC(C#N)=NNc1ccc(S(N)(=O)=O)cc1,56µM*,40µM*,20µM*,45µM*,-6%,13µM*,PGK validate=-18%;Pol kappa inh-2=u;Pol eta inh-2=67*
Cc1ccc(N2C(=O)NC(=O)/C(=C/c3ccc(-c4ccc(C(=O)O)c(Cl)c4)o3)C2=O)cc1,u,u,20µM*,-91%,14µM*,8.9µM*,Pol iota confirm=u;Pol eta inh-2=30*
NCC(=O)c1ccc(Cl)c(Cl)c1,x,0%,36%,4%,x,x,
COc1ccc(/C=C2\C(=O)NC(=O)N(Cc3ccccc3)C2=O)c(OC)c1OC,-6%,u,u,-3%,7%,-6%,
COc1cc2cc(C(=O)N3CC(COS(C)(=O)=O)c4ccc(O)cc43)[nH]c2c(OC)c1OC (centres undefined),-34%,-5%,1.8µM*,10µM*,x,3.2µM*,Pol iota confirm=4.7*;Pol kappa inh-2=3*;Pol eta inh-2=6.7*
CC(C)c1ccc(C(c2c(O)c3ccccc3oc2=O)c2c(O)c3ccccc3oc2=O)cc1,-15%[11.6 µM],x,x,x,x,22µM*,Pol iota confirm=u;Pol kappa inh-2=38*;Pol eta inh-2=u
CNC(C)C#Cc1ccc2oc3cc(C)c(C)cc3c(=O)c2c1 (centres undefined),2%,-1%,8.9µM*,19%,x,-16%,
O=C1NC(=O)N(c2cccc(F)c2)C(=O)/C1=C/c1ccc(N2CCOCC2)cc1,-8%,-4%,u,-20%,u,4%,
C=C(C)C(=O)Nc1cccc(C2=NOC3(C2)C[C@@H](C(N)=O)N(C(=O)/C=C/CC)C3)c1 (some centres undefined),u,-15%,16µM*,28µM*,3.5µM*,7.9µM*,BAZ2B inh=10*;BAZ2B bead ctr=-7%;PGK validate=u;Pol iota confirm=u;Pol kappa inh-2=19*;Pol eta inh-2=19*
C=C(C)C(=O)Nc1cccc(C2=NOC3(C2)C[C@@H](C(N)=O)N(C(=O)C2(C)CC2)C3)c1 (some centres undefined),u,u,50µM*,45µM*,1.1µM*,3.2µM*,BAZ2B inh=1.3*;BAZ2B bead ctr=u;PGK validate=u;Pol iota confirm=u;Pol eta inh-2=9.5*
C=CCN1CC[C@]23c4c5ccc(O)c4O[C@@H]2C(=O)CC[C@]3(O)[C@H]1C5,x,x,x,-10%[19.4 µM],x,x,
CN(C)C1CSSSC1,x,x,x,18%[60.1 µM],x,x,
ClCCN(CCCl)c1ccc(C=Nc2ccncc2)cc1,x,-21%,10%,-8%,x,x,
CC[C@H](Oc1ccc(Cl)cc1)C(=O)OC1C[C@H]2CC[C@@H](C1)N2C (some centres undefined),x,x,x,-6%[19.4 µM],x,x,
C[C@@H]1CC[C@H]2[C@H](C)[C@H]3CC[C@@]4(O)[C@@H]5CC(=O)[C@H]6CC(=O)CC[C@]6(C)[C@H]5C[C@H]4[C@@H]3CN2C1,x,x,x,17%[60.1 µM],x,x,
CC(C)C[C@H](NC(=O)[C@@H](N)Cc1ccccc1)C(=O)N[C@@H](Cc1ccccc1)C(=O)N[C@@H](CCC(N)=O)C(=O)N1CCC[C@H]1C(=O)N[C@@H](CCC(N)=O)C(=O)N[C@@H](CCCN=C(N)N)C(=O)N[C@@H](Cc1ccccc1)C(N)=O,x,x,x,16%[60.1 µM],x,x,
O=C1NC(=S)NC(=O)C1=Cc1ccc2c(c1)CCN2CCCCl,56µM*,u,u,10µM*,u,2µM*,PGK validate=2.3µM*
O=C1C(=O)c2ccccc2-c2ccccc21,-30%,-17%,0.71µM*,-8%,u,2.5µM*,PGK validate=4.1µM*;GALK inh confirm=1.9µM*;GALK redox cs=0.84µM*;HEK293 viability=7.1µM*
O=c1[nH]c(O)c(/C=C2/C=CC(c3cc(Cl)ccc3Cl)=N2)c(=O)[nH]1,-18%,u,32%,-6%,17%,18µM*,Pol eta inh-2=u
